From PubChem BioAssay AID493169 (National Center for Advancing Translational Sciences (NCATS), 2011) come the findings set out here.

The structures appear in SMILES notation. Inconclusive results are not listed. Values without a mark were called inactive. Activity calls are given as the source filed them. Calls follow the shape of the dose curve; as a rule, active = well fitted inhibition curve with a large enough effect; inconclusive = small, poorly fitted or top-dose-only effect; inactive = flat fitted curve, though single readings scatter.
% is scaled to controls: 0 for no effect and ±100 for the full control effect; potency is read from the fitted curve at half-maximal effect.

The assay is described as follows: CHOP2 Reporter Counterscreen Assay for Inhibitors of Ubiquitin-specific Protease USP2a.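 Also: activated enterokinase alone at 50 pM in a cell-free format rather than USP2a or CHOP2; nearly all actives have a fitted effect of over 55% in size.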 Conditions: purified enterokinase, fluorogenic substrate, 485/531 nm; series mostly up to 38.3 µM; activity change, negative = inhibition: at the top concentration. In a few lines:
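Fluorescence (485/531 nm) read 10 min after adding 25nM reporter substrate to 50 pM activated EK preincubated 30 min RT with compound; Tris pH 8.0/CaCl2/CHAPS buffer. Data normalized to buffer-alone inhibition; concentration-response curves fitted.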
(In general: A counterscreen serves to expose hits that act by an unwanted route or on another target.)
`COc1ccc(-c2csc(N3CCN(C(=O)c4ccco4)CC3)n2)cc1`: the “activity change, negative = inhibition” value was 4.54%.
As for `O=C(Nc1ccncc1)c1ccc(S(=O)(=O)Nc2ccccc2)cc1`, the Potency was 3.55 µM (active).
Regarding `O=C(c1ccc(CS(=O)(=O)c2ccc(Br)cc2)o1)N1CCCC1`, the “activity change, negative = inhibition” value is -2.08%.
Turning to `CCn1nc(C(=O)N[C@@H](CCSC)c2nc3ccccc3[nH]2)c2ccccc2c1=O`, the “activity change, negative = inhibition” value is -2.42%.
As for `CCC(C(=O)NCc1ccccc1OC)n1nc(C)n2c(cc3occc32)c1=O` (stereo not given), the “activity change, negative = inhibition” value is 0.79%.
Consider `COc1ccc(/C=C2/SC(=S)N(c3ccc(S(=O)(=O)Nc4nccs4)cc3)C2=O)cc1`, for which the Potency is 11.2 µM (active).
Regarding `COc1ccc(C(=O)OCC(=O)c2c[nH]c3ccccc23)c(OC)c1`, the “activity change, negative = inhibition” value is -3.08%.
In the case of `Cc1cc2c(c(=O)n1CC1CCCO1)C(c1ccco1)C(C#N)=C(N)O2` (stereo not given), the “activity change, negative = inhibition” value is 1.78%.
Consider `COc1ccc(OCC(=O)NCCNC(=O)c2cccnc2)cc1`, for which the “activity change, negative = inhibition” value was 3.16%.
For the molecule `Cc1ccc(NC(=O)CS(=O)CC(=O)Nc2ccc(N3CCOCC3)cc2)cc1Cl` (stereo not given), the “activity change, negative = inhibition” value is -25.4%.
For the molecule `O=C(Nc1nc(-c2ccco2)c(-c2ccco2)s1)C1CC(=O)N(c2ccc3c(c2)OCCO3)C1` (stereo not given), the Potency was 4.47 µM (active).
With `COc1ccc(NC(=O)CSc2ncccc2C(=O)OC(C)C)cc1OC`, the “activity change, negative = inhibition” value was 1.72%.
The same measure, in the same setting: the figure for `COC1=CCC2([N+](=O)[O-])CN(CCO)CC1([N+](=O)[O-])C2` (stereo not given) is -0.623%; for `NC1=NC2(CCC(c3ccccc3)CC2)n2c(nc3ccccc32)N1` (stereo not given) it is -0.14%; for `Cc1c(O)c(CN2CCCC2)cc2c3c(c(=O)oc12)CCC3` it is 1.28%.
In the case of `COc1ccc(NC(=O)CSc2nc(O)cc(=O)n2-c2ccc(OC)cc2)cc1`, the “activity change, negative = inhibition” value was -6.78%.
`COc1cc(/C=C/c2cc[n+](C)cc2)ccc1OCC(=O)Nc1ccc(Cl)c(Cl)c1`: the Potency was 11.2 µM (active).
Consider `O=C(Nc1ccc(N2CCCC2)cc1)c1ccc(Br)cc1`, for which the Potency was 5.01 µM (active).
In the case of `CC(=O)OCC(=O)Nc1ccc(Cl)cc1Cl`, the “activity change, negative = inhibition” value is -2.04%.
The same measure, in the same setting: the figure for `COc1ccc(CCN2CC(C#N)=C3c4cc(OC)c(OC)cc4CCN3C2)cc1OC` is 1.78%.
As to `CCOC(=O)CN1C(=O)S/C(=C/c2ccc(O)c([N+](=O)[O-])c2)C1=O`, the “activity change, negative = inhibition” value was -6.49%.
For the molecule `COc1cc(C(=O)OCC(=O)Nc2c(F)c(F)c(F)c(F)c2F)cc(OC)c1OC`, the “activity change, negative = inhibition” value was -0.4%.
On to `CC1CCCC(N2CCN(C(=O)c3cccc(F)c3)CC2)C1` (stereo not given), for which the “activity change, negative = inhibition” value is -19%.
For the molecule `O=C1OC[C@@H]2CCCN2C(=O)[C@@H](CC(=O)N(CCO)Cc2ccccc2)C/C=C\C[C@@H]1Cc1ccc(F)cc1`, the “activity change, negative = inhibition” value was 0.34%.
Regarding `O=C(NC1CCCC1)C1C2C=CC(C2)C1C(=O)N1CCOCC1` (stereo not given), the “activity change, negative = inhibition” value is 4.28%.
As to `CCC1=[N+](CC(=O)c2ccc(Br)cc2)CCn2c(C)ccc21`, the “activity change, negative = inhibition” value was -22%.
With `CCOc1ccc(-c2ccc(/C=C3/C(=N)N4C(C)=CSC4=NC3=O)o2)c([N+](=O)[O-])c1`, the “activity change, negative = inhibition” value is -15.5%.
Regarding `O=C(N/N=C/c1ccc(-c2ccc(S(=O)(=O)Nc3ncccn3)cc2)o1)c1cc2ccccc2cc1O`, the Potency is 3.98 µM (active).
`CCOC(=O)C1CCN(C(=O)COC(=O)c2c(C)c(CC)nc3ccccc23)CC1`: the “activity change, negative = inhibition” value is -0.452%.
Same read-out and setting: the figure for `C=CC[C@H](CC(=O)OC(C)(C)C)C(=O)OC[C@@H]1CCCN1C(=O)[C@H](CC=C)CC(=O)N[C@H](CO)Cc1ccccc1` is -1.71%.
In the case of `CN(C)S(=O)(=O)c1ccc(C(=O)NCCN=C2NS(=O)(=O)c3ccccc32)cc1`, the “activity change, negative = inhibition” value is 0.218%.
As to `O=C1c2ccccc2C(=O)N1CCCCn1c(=O)oc2ccccc21`, the “activity change, negative = inhibition” value is 0.299%.
As for `C=CC[C@H](CC(=O)N(CCO)Cc1ccccc1)C(=O)N[C@H](C)COC(=O)[C@@H](CC=C)CC(=O)OC(C)(C)C`, the “activity change, negative = inhibition” value was 0.348%.
As for `CC(=O)C1=C(O)C(=O)N(c2nnn(C)n2)C1c1cccs1` (stereo not given), the “activity change, negative = inhibition” value is -0.348%.
For the molecule `COc1cccc(C(=O)NCc2ccc3[nH]c(C)cc3c2)c1`, the “activity change, negative = inhibition” value was 3.71%.
Regarding `Cc1n[nH]c(C)c1S(=O)(=O)N1CCCC(C(=O)Nc2nccs2)C1` (stereo not given), the “activity change, negative = inhibition” value is 1.87%.
Regarding `O=C(C[n+]1ccc(-c2cc(C(=O)Nc3cccc(C(F)(F)F)c3)c3ccccc3n2)cc1)c1cccc([N+](=O)[O-])c1`, the “activity change, negative = inhibition” value is -18%.
For `O=C(O)c1cccc(-n2cccc2/C=C2/NC(=O)N(c3ccc(Cl)cc3)C2=O)c1`, the Potency is 2 µM (active).
Take `COCCN1Cc2cccc(C(=O)N3CCN(c4cc(C)ccc4C)CC3)c2C1=O`: the “activity change, negative = inhibition” value was -2.08%.
In the case of `N#Cc1c(Nc2ccc(Cl)cc2)s[nH]c1=O`, the “activity change, negative = inhibition” value is -3.6%.
